High-throughput results: PubChem, National Center for Advancing Translational Sciences (NCATS)
TRHR agonist = qHTS for Small Molecule Agonists and Allosteric Enhancers of Human TRH Receptor: Primary Screen for Agonists; Thyrotropin-releasing hormone receptor (Homo sapiens), P34981; TRHR cells, calcium flux fluo-8, FDSS agonist mode; activation, % at 2 µM; hit rate 0.18% among 360,000; AID 493084, 2011; further: 0% is about no effect
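Agonist-mode FDSS calcium read (Ex 480/Em 530, 1 s cycles) in 1536-well TRHR cells with fluo-8 dye, after 10-cycle baseline and 23 nL compound addition; TRH at EC20 (10 nM final) added afterwards for the enhancer phase.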
TRHR enhancer = qHTS for Small Molecule Agonists and Allosteric Enhancers of Human TRH Receptor: Primary Screen for Enhancers | Thyrotropin-releasing hormone receptor (Homo sapiens), P34981 | TRHR cells, fluo-8 calcium fluorescence, EC20 TRH enhancement | AID 493056, 2011 | hit rate 0.66% among 360,000 | enhancement, % at 2 µM; in the data active means enhancement above about 30%; further: 0% is about no effect
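TRHR-expressing cells loaded with fluo-8 calcium dye were read kinetically (ex 480/em 530) during compound addition, then stimulated with an EC20 of TRH (10 nM final). Enhancement of the Gq-mediated intracellular calcium response was scored.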
D1 ag = Allosteric Agonists of the Human D1 Dopamine Receptor: qHTS; HEK293 T-REx D1 cells, calcium flux, agonist mode; activation, % at 2 µM; hit rate 1% among 360,000; AID 504660, 2011; further: 0% is about no effect
Target sequence (P21728 whole entry, looked up): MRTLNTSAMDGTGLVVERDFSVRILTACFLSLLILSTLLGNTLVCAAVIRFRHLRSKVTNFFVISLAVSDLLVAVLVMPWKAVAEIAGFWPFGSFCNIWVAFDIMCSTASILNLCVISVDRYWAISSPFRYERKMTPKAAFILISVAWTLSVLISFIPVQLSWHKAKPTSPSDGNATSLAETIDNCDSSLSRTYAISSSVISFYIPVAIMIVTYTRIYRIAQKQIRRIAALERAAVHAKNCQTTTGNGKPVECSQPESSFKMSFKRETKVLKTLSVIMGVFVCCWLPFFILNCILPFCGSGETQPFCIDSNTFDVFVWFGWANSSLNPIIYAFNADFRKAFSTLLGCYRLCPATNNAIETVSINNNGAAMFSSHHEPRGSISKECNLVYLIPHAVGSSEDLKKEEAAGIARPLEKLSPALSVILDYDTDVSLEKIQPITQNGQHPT
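Inducible HEK293 T-REx D1 cells, force-coupled to calcium signalling, were plated at 4000 cells/well with tetracycline and held overnight at 30 C. After no-wash calcium dye loading, compound-evoked calcium rise over 180 s flagged agonists.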
D1 PAM = Potentiators of Human D1 Dopamine Receptor: qHTS. hit rate 0.036% among 360,000. potentiation, % at 10 µM. HEK293 TREx D1 cells, calcium flux, dopamine EC20 potentiation; in the data active means potentiation above about 30%; further: 0% is about no effect
D1 antag = Antagonist of Human D 1 Dopamine Receptor: qHTS; D(1A) dopamine receptor (Homo sapiens), P21728; HEK293 TREx D1 cells, calcium flux, dopamine EC80; hits give low values; activity change, negative = inhibition, % at 10 µM; hit rate 3.2% among 360,000; AID 504652, 2011; in the data active means activity change below about -30%; further: on the % scale 0 is the no-effect control and ±100 the full control effect
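Tetracycline-induced HEK293 T-REx cells with force-coupled D1 receptor were loaded with a no-wash calcium dye. Compound was added after a 10 s baseline and read kinetically for 180 s; EC80 dopamine was then added and calcium flux followed another 180 s.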
* = called active by the depositor; ! = repeats disagree. Hits are enriched below; roughly 4.6% of the tested compounds scored in any of these assays. Unless noted, no stated cut-off is given here; in the data, active means activation above about 30%; inactive means the rest.

SMILES	TRHR agonist	TRHR enhancer	D1 ag	D1 PAM	D1 antag
CCOc1ccc2nc(SCC(=O)NCc3ccc(S(N)(=O)=O)cc3)sc2c1	1.2	2.6	2.1	-4.1	-14.0
CCc1ccc(NC(=O)C2CCCN(S(=O)(=O)c3c(C)noc3/C=C/N(C)C)C2)cc1 (stereo unspecified)	-0.3	-2.9	0.3	-1.9	-15.4
O=C(Nc1ccc(O)cc1)N1CCOCC1	1.1	-1.7	4.6	-2.5	-39.3*
Cc1ccc(/C=N/N(C)C2=NS(=O)(=O)c3ccccc32)o1	-0.6	-1.1	1.6	-3.1	-43.1*
CC1(C)CC(=O)c2sc(NS(=O)(=O)c3ccccc3)nc2C1	0.4	21.5	-0.8	5.0	-37.5*
Cc1ccc(C)c(NC(=O)c2ccccc2NS(=O)(=O)c2cc([N+](=O)[O-])ccc2C)c1	1.5	-8.2	28.2	-11.2	-50.2*
CCc1ccc(C(=O)C(C)OC(=O)c2nn(C)c(=O)c3ccccc23)cc1 (stereo unspecified)	-0.1	8.6	34.6*	-8.2	-15.1
CC(=O)N(/N=C1\Sc2ccccc2C1=O)c1ccccc1C	-0.2	10.6	1.9	-4.3	7.7
CCc1ccc(S(=O)(=O)NCc2nc3cccnc3n2Cc2ccccc2Cl)cc1	-0.3	9.5	2.5	-5.5	15.3
Cc1ccc(C)c(OCC(O)CN2CCC(Cc3ccccc3)CC2)c1 (stereo unspecified)	2.3	-4.0	47.4*	-18.4	-78.4*
CNc1nc(Oc2ccccc2C(=O)OC)nc(SC)n1	-0.8	-6.4	1.2	-5.3	-40.3*
Cc1cc(C)cc(OCC(=O)NCC(c2ccc(Cl)cc2)N2CCCCC2)c1 (stereo unspecified)	0.5	2.4	4.8	2.2	17.6
Cc1ccc(-n2ncc3c(NCCc4ccccc4)ncnc32)cc1C	1.4	3.4	6.0	-4.1	-58.9*
O=C1CC(c2ccc(S(=O)(=O)NC3CC3)cc2)CN1 (stereo unspecified)	0.7	-3.9	1.4	-1.3	-13.7
CN=c1scc(-c2cccs2)n1/N=C/c1ccc(O)c(O)c1O	0.3	24.5	0.8	-11.0	-89.3*
Cc1ccc(CC(=O)Nc2ccc(F)c([N+](=O)[O-])c2)cc1C	0.5	-0.9	8.8	-4.1	-34.6*
Cc1c(C)n(CCc2ccccc2)c2ncnc(NCCCO)c12	-0.8	5.5	-1.0	-7.2	-32.1*
CC(=O)Nc1ccc2nc(CN3CCN(CC(C)C)C(CCO)C3)ccc2c1 (stereo unspecified)	1.1	-3.5	1.5	-3.2	-19.5
Cc1ccc(Cn2c(SCCN3CCCCC3)nc3c2c(=O)[nH]c(=O)n3C)cc1	-0.3	22.5	-1.2	-3.0	-43.1*
Cc1ccc(CSc2cn(CC(=O)N3CCCCC3)c3ccccc23)cc1	0.2	-3.9	1.5	-7.5	-15.0
COc1ccc(C)cc1NC(=O)C(OC(=O)c1ccc([N+](=O)[O-])o1)c1ccccc1 (stereo unspecified)	-1.1	-4.7	-0.5	-0.1	-48.4*
COC(=O)/C=C/c1ccc(-n2cncn2)cc1	0.3	-3.5	1.5	-2.9	-3.2
CCc1ccc(C2=NN(C(=O)OC)C(O)(C(F)(F)F)C2)cc1 (stereo unspecified)	-0.4	-2.4	1.9	-7.0	-0.4
CCOc1ccc(NC(=O)NCCCN2CCN(c3ccc(F)cc3)CC2)cc1	-0.3	3.1	14.0	-3.9	-35.6*
CCOC(=O)c1cccc(NS(=O)(=O)c2ccc(-c3cnc(C4CC4)o3)cc2)c1	-0.8	1.1	1.5	0.3	-11.6
Cc1cc(N)c(NC2=CC(=O)CC(C)(C)C2)cc1C	-0.6	0.7	31.4*	3.9	15.2
CCOc1ccc(CC(=O)NCc2ccc3c(c2)CCN3C(=O)c2ccc(F)cc2)cc1OCC	-0.9	-6.6	2.0	-2.2	-8.2
O=C(CSc1nc(-c2cccs2)nc2cc(=O)[nH]n12)Nc1ccccc1	-0.1	-1.4	1.8	-1.4	-4.5
